According to PubChem BioAssay AID1159580 (chemical genetic matrix, 2015):
Where “and” joins values, the source holds several entries; their conditions need not be identical. Identical values can stand only once. Screen size: about 5,500 compounds; about 2,000 (36%) were called active. About 18% were inconclusive and are not listed. This is one part of the list. Unmarked numbers belong to inactive results. Cut-off read from the data, not from the text of the source: active = normalized growth mostly below about 0.91 (no sharp cut-off); inconclusive = no clear call, values can overlap the other calls; inactive = mostly above about 0.92.

Test: chemical genetic growth profiling, strain panel (AID 1159580);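 note: tested at 20 µM; growth read once vehicle control cultures reached saturation at 30 °C; 1 = growth at the plate median or of vehicle wells; lower values mean less growth of the strain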
Settings: S. cerevisiae deletion strains, growth OD

## O=C1c2c(O)cccc2Cc2cccc(O)c21
Locus YAL013W, strain DEP1, active compounds read low
  normalized growth: 1.04
Locus YAL021C, strain ccr4, active compounds read low
  normalized growth: 0.958
Locus YAL026C, strain drs2, active compounds read low
  normalized growth: 0.988
Locus YAL030W, strain snc1, active compounds read low
  normalized growth: 0.986
Locus YBL061C, strain skt5, active compounds read low
  normalized growth: 1
Locus YBR009C, strain hhf1, active compounds read low
  normalized growth: 0.997
Locus YBR021W, strain FUR4, active compounds read low
  normalized growth: 1
Locus YBR023C, strain chs3, active compounds read low
  normalized growth: 0.988
Locus YBR171W, strain sec66, active compounds read low
  normalized growth: 0.975
Locus YBR229C, strain ROT2, active compounds read low
  normalized growth: 0.998
Locus YBR231C, strain swc5, active compounds read low
  normalized growth: 0.981
Locus YBR279W, strain paf1, active compounds read low
  normalized growth: 0.966
Locus YCL011C, strain gbp2, active compounds read low
  normalized growth: 0.973
Locus YCL016C, strain dcc1, active compounds read low
  normalized growth: 1.03
Locus YCL029C, strain bik1, active compounds read low
  normalized growth: 0.992
Locus YCL061C, strain MRC1, active compounds read low
  normalized growth: 0.978
Locus YCL069W, strain vba3, active compounds read low
  normalized growth: 1.01
Locus YCR088W, strain abp1, active compounds read low
  normalized growth: 1.01
Locus YDL005C, strain med2, active compounds read low
  normalized growth: 0.978
Locus YDL035C, strain GPR1, active compounds read low
  normalized growth: 1.02
Locus YDL040C, strain nat1, active compounds read low
  normalized growth: 0.999
Locus YDL074C, strain BRE1, active compounds read low
  normalized growth: 1.04
Locus YDL101C, strain DUN1, active compounds read low
  normalized growth: 1.01
Locus YDL134C, strain PPH21, active compounds read low
  normalized growth: 1.02
Locus YDL185W, strain tfp1, active compounds read low
  normalized growth: 0.999
Locus YDL192W, strain arf1, active compounds read low
  normalized growth: 0.994
Locus YDR001C, strain nth1, active compounds read low
  normalized growth: 0.988
Locus YDR069C, strain doa4, active compounds read low
  normalized growth: 0.946
Locus YDR101C, strain arx1, active compounds read low
  normalized growth: 0.99
Locus YDR137W, strain rgp1, active compounds read low
  normalized growth: 0.848
Locus YDR159W, strain sac3, active compounds read low
  normalized growth: 0.982
Locus YDR162C, strain NBP2, active compounds read low
  normalized growth: 1.03
Locus YDR195W, strain ref2
  normalized growth: 1.11
Locus YDR297W, strain sur2, active compounds read low
  normalized growth: 1.01
Locus YDR318W, strain mcm21, active compounds read low
  normalized growth: 0.994
Locus YDR334W, strain swr1, active compounds read low
  normalized growth: 0.936
Locus YDR335W, strain msn5, active compounds read low
  normalized growth: 0.999
Locus YDR388W, active compounds read low
  normalized growth: 0.992
Locus YDR392W, strain spt3, active compounds read low
  normalized growth: 0.986
Locus YDR502C, strain sam2, active compounds read low
  normalized growth: 1.01
Locus YEL003W, strain gim4, active compounds read low
  normalized growth: 1.03
Locus YEL037C, strain rad23, active compounds read low
  normalized growth: 1
Locus YEL061C, strain CIN8 (second series), active compounds read low
  normalized growth: 0.986
Locus YEL061C, strain CIN8, active compounds read low
  normalized growth: 1
Locus YER015W, strain faa2, active compounds read low
  normalized growth: 1.01
Locus YER016W, strain bim1, active compounds read low
  normalized growth: 1.01
Locus YER110C, active compounds read low
  normalized growth: 0.997
Locus YER111C, strain swi4, active compounds read low
  normalized growth: 1.01
Locus YER155C, strain BEM2 (second series), active compounds read low
  normalized growth: 0.957
Locus YER155C, strain BEM2, active compounds read low
  normalized growth: 0.997
Locus YER167W, strain BCK2, active compounds read low
  normalized growth: 1
Locus YFR010W, strain ubp6, active compounds read low
  normalized growth: 0.957
Locus YGL078C, strain dbp3, active compounds read low
  normalized growth: 0.992
Locus YGL086W, strain mad1, active compounds read low
  normalized growth: 1
Locus YGL167C, strain pmr1, active compounds read low
  normalized growth: 0.962
Locus YGL173C, strain kem1, active compounds read low
  normalized growth: 0.996
Locus YGL227W, strain vid30, active compounds read low
  normalized growth: 0.976
Locus YGL240W, strain doc1, active compounds read low
  normalized growth: 0.985
Locus YGL248W, strain PDE1, active compounds read low
  normalized growth: 1.02
Locus YGL253W, strain hxk2, active compounds read low
  normalized growth: 0.963
Locus YGR078C, strain PAC10, active compounds read low
  normalized growth: 1.03
Locus YGR135W, strain pre9, active compounds read low
  normalized growth: 0.999
Locus YGR252W, strain gcn5, active compounds read low
  normalized growth: 1.02
Locus YHR013C, strain ard1, active compounds read low
  normalized growth: 1
Locus YHR027C, strain rpn1, active compounds read low
  normalized growth: 0.976
Locus YHR030C, strain SLT2, active compounds read low
  normalized growth: 1.01 and 1.06
Locus YHR079C, strain IRE1 (second series), active compounds read low
  normalized growth: 0.994
Locus YHR079C, strain IRE1, active compounds read low
  normalized growth: 1.08
Locus YHR094C, strain hxt1, active compounds read low
  normalized growth: 0.993
Locus YHR129C, strain ARP1, active compounds read low
  normalized growth: 1.01
Locus YHR142W, strain chs7, active compounds read low
  normalized growth: 1.02
Locus YHR200W, strain rpn10, active compounds read low
  normalized growth: 1
Locus YIL066C, strain RNR3, active compounds read low
  normalized growth: 1.02
Locus YIL073C, strain SPO22, active compounds read low
  normalized growth: 1.03
Locus YIL125W, strain kgd1, active compounds read low
  normalized growth: 1
Locus YIR030C, strain dcg1, active compounds read low
  normalized growth: 0.992
Locus YJL092W, strain hpr5, active compounds read low
  normalized growth: 1.01
Locus YJL095W, strain BCK1 (second series), active compounds read low
  normalized growth: 0.967
Locus YJL095W, strain BCK1, active compounds read low
  normalized growth: 1.05 and 1.06
Locus YJL115W, strain asf1, active compounds read low
  normalized growth: 0.982
Locus YJL129C, strain trk1, active compounds read low
  normalized growth: 1.05
Locus YJL134W, strain LCB3, active compounds read low
  normalized growth: 1.01
Locus YJL154C, strain vps35, active compounds read low
  normalized growth: 0.988
Locus YJL164C, strain tpk1, active compounds read low
  normalized growth: 1.02
Locus YJL166W, strain qcr8, active compounds read low
  normalized growth: 0.984
Locus YJL168C, strain set2, active compounds read low
  normalized growth: 0.99
Locus YJL187C, strain SWE1 (second series), active compounds read low
  normalized growth: 1.02
Locus YJL187C, strain SWE1, active compounds read low
  normalized growth: 1
Locus YJR043C, strain POL32, active compounds read low
  normalized growth: 1.06
Locus YJR066W, strain TOR1, active compounds read low
  normalized growth: 0.994
Locus YJR075W, strain HOC1, active compounds read low
  normalized growth: 1.03
Locus YKL009W, strain mrt4, active compounds read low
  normalized growth: 1.01
Locus YKL068W, active compounds read low
  normalized growth: 0.99
Locus YKL085W, strain MDH1 (second series), active compounds read low
  normalized growth: 0.994
Locus YKL085W, strain MDH1, active compounds read low
  normalized growth: 0.994
Locus YKL160W, strain elf1, active compounds read low
  normalized growth: 1
Locus YKR001C, strain vps1, active compounds read low
  normalized growth: 1.01
Locus YKR026C, strain gcn3, active compounds read low
  normalized growth: 0.991
Locus YKR091W, strain srl3, active compounds read low
  normalized growth: 0.985
Locus YLL001W, strain dnm1, active compounds read low
  normalized growth: 1
Locus YLL026W, active compounds read low
  normalized growth: 1
Locus YLL041C, strain sdh2, active compounds read low
  normalized growth: 0.997
Locus YLR027C, strain aat2, active compounds read low
  normalized growth: 1.03
Locus YLR039C, strain RIC1, active compounds read low
  normalized growth: 1.24
Locus YLR058C, strain SHM2, active compounds read low
  normalized growth: 1.01
Locus YLR102C, strain apc9, active compounds read low
  normalized growth: 0.995
Locus YLR113W, strain HOG1, active compounds read low
  normalized growth: 1.13
Locus YLR221C, strain rsa3, active compounds read low
  normalized growth: 0.985
Locus YLR258W, strain gsy2, active compounds read low
  normalized growth: 0.976
Locus YLR262C, strain YPT6 (second series), active compounds read low
  normalized growth: 0.862
Locus YLR262C, strain YPT6, active compounds read low
  normalized growth: 1.28
Locus YLR268W, strain sec22, active compounds read low
  normalized growth: 1.02
Locus YLR320W, strain mms22, active compounds read low
  normalized growth: 0.996
Locus YLR330W, strain CHS5, active compounds read low
  normalized growth: 1
Locus YLR342W, strain FKS1 (second series), active compounds read low
  normalized growth: 1.01
Locus YLR342W, strain FKS1, active compounds read low
  normalized growth: 0.996
Locus YLR357W, strain rsc2, active compounds read low
  normalized growth: 0.921
Locus YLR370C, strain arc18, active compounds read low
  normalized growth: 0.985
Locus YLR371W, strain rom2, active compounds read low
  normalized growth: 1
Locus YLR384C, strain iki3, active compounds read low
  normalized growth: 0.974
Locus YLR418C, strain cdc73, active compounds read low
  normalized growth: 1.11
Locus YML016C, strain PPZ1, active compounds read low
  normalized growth: 1
Locus YML032C, strain rad52, active compounds read low
  normalized growth: 0.996
Locus YML120C, strain ndi1, active compounds read low
  normalized growth: 1.02
Locus YML124C, strain tub3, active compounds read low
  normalized growth: 0.988
Locus YMR058W, strain fet3, active compounds read low
  normalized growth: 0.999
Locus YMR078C, strain ctf18, active compounds read low
  normalized growth: 0.999
Locus YMR125W, strain sto1, active compounds read low
  normalized growth: 0.988
Locus YMR129W, active compounds read low
  normalized growth: 0.995
Locus YMR205C, strain PFK2, active compounds read low
  normalized growth: 1.03
Locus YMR223W, strain ubp8, active compounds read low
  normalized growth: 1
Locus YMR231W, strain pep5, active compounds read low
  normalized growth: 0.976
Locus YMR263W, strain SAP30, active compounds read low
  normalized growth: 1.02
Locus YMR307W, strain GAS1, active compounds read low
  normalized growth: 0.997
Locus YNL067W, strain RPL9B, active compounds read low
  normalized growth: 1.04
Locus YNL071W, strain lat1, active compounds read low
  normalized growth: 1.02
Locus YNL183C, strain NPR1, active compounds read low
  normalized growth: 1
Locus YNL209W, strain ssb2, active compounds read low
  normalized growth: 1
Locus YNL233W, strain BNI4, active compounds read low
  normalized growth: 1.05
Locus YNL248C, strain rpa49, active compounds read low
  normalized growth: 0.906
Locus YNL250W, strain rad50, active compounds read low
  normalized growth: 0.99
Locus YNL271C, strain bni1, active compounds read low
  normalized growth: 0.989
Locus YNL298W, strain CLA4, active compounds read low
  normalized growth: 0.985
Locus YNL307C, strain MCK1, active compounds read low
  normalized growth: 1.01
Locus YNL322C, strain KRE1 (second series), active compounds read low
  normalized growth: 0.988
Locus YNL322C, strain KRE1, active compounds read low
  normalized growth: 1
Locus YNR049C, strain mso1, active compounds read low
  normalized growth: 1.01
Locus YNR052C, strain pop2, active compounds read low
  normalized growth: 0.993
Locus YOL012C, strain htz1
  normalized growth: 0.791
Locus YOL147C, strain pex11, active compounds read low
  normalized growth: 0.997
Locus YOR001W, strain rrp6, active compounds read low
  normalized growth: 0.979
Locus YOR061W, strain CKA2, active compounds read low
  normalized growth: 1.01
Locus YOR069W, strain VPS5, active compounds read low
  normalized growth: 1.01
Locus YOR070C, strain gyp1, active compounds read low
  normalized growth: 1.03
Locus YOR080W, strain dia2, active compounds read low
  normalized growth: 1
Locus YOR083W, strain WHI5, active compounds read low
  normalized growth: 0.954
Locus YOR106W, strain vam3, active compounds read low
  normalized growth: 0.898
Locus YOR136W, strain idh2, active compounds read low
  normalized growth: 0.993
Locus YOR144C, strain elg1, active compounds read low
  normalized growth: 0.996
Locus YOR184W, strain ser1, active compounds read low
  normalized growth: 1.02
Locus YOR231W, strain MKK1, active compounds read low
  normalized growth: 1.07
Locus YOR265W, strain rbl2, active compounds read low
  normalized growth: 0.996
Locus YOR270C, strain vph1, active compounds read low
  normalized growth: 0.755 (active)
Locus YOR290C, strain snf2, active compounds read low
  normalized growth: 1.02
Locus YOR316C, strain cot1, active compounds read low
  normalized growth: 0.997
Locus YPL051W, strain arl3, active compounds read low
  normalized growth: 0.914 (active)
Locus YPL078C, strain atp4, active compounds read low
  normalized growth: 1.01
Locus YPL106C, strain sse1, active compounds read low
  normalized growth: 0.919
Locus YPL240C, strain hsp82, active compounds read low
  normalized growth: 0.991
Locus YPL256C, strain CLN2, active compounds read low
  normalized growth: 1.17
Locus YPR119W, strain clb2, active compounds read low
  normalized growth: 0.988
Locus YPR141C, strain kar3, active compounds read low
  normalized growth: 0.993
Locus YPR163C, strain tif3, active compounds read low
  normalized growth: 0.997
Locus YPR167C, strain met16, active compounds read low
  normalized growth: 1
Strain wtn01, active compounds read low
  normalized growth: 0.999
